Most compounds without a hit are left out; they make up all but 7.9% or so of the library.
Marburg entry inh: Marburg virus entry inhibition; AID 540276; 300,000 tested, 1.8% active; Potency, µM (titrated, usually from 37.8 µM), inactives show at the highest dose activity change, negative = inhibition, most hits filed as inhibitors; Marburg virus pseudotyped entry inhibition, cell reporter; calls by dose curve; tested in HEK293 cells; note: potency is the fitted concentration of half-maximal effect
Lassa entry inh: Lassa virus entry inhibition; 300,000 tested, 1.2% active; AID 540256; Potency, µM (titrated, usually from 37.9 µM), inactives show at the top dose activity change, negative = inhibition, actives largely listed as inhibitors; Lassa virus pseudotype entry inhibition, cell reporter; calls by dose curve; tested in HEK293 cells; note: potency is the fitted concentration of half-maximal effect; nearly all actives have a fitted effect of over 50% in size
HCV inh: blocks hepatitis C virus; AID 651820; 340,000 tested, 3.4% active; Potency, µM (top dose mostly 41.8 µM), inactives show at the top dose activity change, negative = inhibition, usual class: inhibitors; Huh7.5.1 HCVcc-Cre infection, luciferase reporter, 44 h; active = well fitted inhibition curve with a large enough effect; inconclusive = small, poorly fitted or top-dose-only effect, or another doubt; inactive = no such curve, though single readings can be large or run the other way; note: potency is the fitted concentration of half-maximal effect
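Reporter virus HCVcc-Cre (~0.5 moi) infects cells exposed to compound; seeding density 1,000 cells/well with 4 h settling beforehand. Luminescence, 15 sec read, taken 44 h post-infection following a 15 min RT substrate incubation.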
HCMV antiviral: inhibitors of human cytomegalovirus | HFF cells, HCMV-luciferase reporter, 72 h; stronger effect = lower value | activity change, negative = inhibition, % at 57.5 µM | 410,000 tested, 4.5% active; in the data active = activity change below about -60%; inconclusive = no clear call, values can overlap the other calls; inactive = above about -39%
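After 16 h attachment at 37C, HFF cells received test compound and HCMV-luciferase (1 PFU/cell); reporter luminescence read 72 h later, data normalized against buffer-only and known inhibitor Salinomycin.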
FMDV antiviral: foot and mouth disease virus antiviral activity; FMDV antiviral cell-based qHTS; Potency, µM (highest dose often 57.9 µM), without a hit: top-dose activity change, negative = inhibition, hits mostly inhibitors; 410,000 tested, 1.2% active; AID 1159524; calls by dose curve; tested in HEK293T cells; note: read-out not given here; potency is the fitted concentration of half-maximal effect; nearly all actives have a fitted effect of over 45% in size
Numbers without * were called inactive; ? = inconclusive; nt = not tested or not shown; + = active, no number; [ ] = another dose, or the depositor's remark. % is set by controls: 0 for no effect and ±100 for the full control effect.

SMILES | Marburg entry inh | Lassa entry inh | HCV inh | HCMV antiviral | FMDV antiviral
CCC(C)c1ccc(OCC(=O)Nc2ccc(-c3nc4ncccc4o3)cc2)cc1 (stereo not given) | 4%[46.1 µM] | 18%[46.1 µM] | nt | 50 | 15%
COc1ccc(S(=O)(=O)N2CCCCCC2)cc1N(C)S(=O)(=O)c1ccc(C)cc1 | ? | ? | ? | -77* | -2%
COc1ccccc1N1C(=O)N(C(C)=O)C2C1Nc1ccccc1N2C (stereo not given) | 12µM* | ? | ? | -26 | nt
N[C@@H]1CC[C@@]23CCCN2C(=O)CCC[C@H]3[C@H]1Cc1ccccc1 | nt | nt | nt | -2 | nt
CCc1c(-c2ccccc2OC)ncn1Cc1cccc(-c2ccccc2)c1 | nt | nt | nt | -98* | 0%
COc1ccc(C(O)(CCC(C)C)C(CN2CCOCC2)c2ccc(Cl)cc2)cc1 (stereo not given) | ? | ? | ? | ? | -28%
Cc1ccc(NC(=O)C(=O)NCC(c2cccnc2)N2CCc3ccccc32)cc1Cl (stereo not given) | nt | 12%[46.1 µM] | nt | 15 | -8%
O=C(Nc1cccc(S(=O)(=O)N2CCCCC2)c1)c1ccccc1NS(=O)(=O)c1ccc(F)cc1 | ? | -25% | ? | -98* | ?
CC1CCN(c2c(NCC3CCC(C(=O)Nc4ccccn4)CC3)c(=O)c2=O)CC1 (stereo not given) | 2% | 2% | -1%[8.37 µM] | -13 | 6%
CN1CCN(Cc2nc3ccccc3c(=O)n2CC#N)CC1 | nt | nt | 6% | 19 | -9%
COc1cc(NC(=O)c2ccc(F)cc2)c(OC)cc1Cl | 0% | -9% | ? | 115 | 87%
CC(Sc1nc2cc([N+](=O)[O-])ccc2n1-c1ccc(F)cc1)C(=O)NCc1ccc2c(c1)OCO2 (stereo not given) | ? | ? | ? | -22 | -2%
CC(=O)Nc1c(Br)cc2c(c1Br)Cc1cc(Br)ccc1-2 | ? | -20% | ? | 17 | 3%
Cc1ccc(-c2nnc(SCC(=O)NC(C)(C)C)nc2-c2ccc(C)cc2)cc1 | nt | ? | nt | -1 | -26%
COCCn1c(C)cc(O)c(C(c2ccccc2OC)N2CCCCC2)c1=O (stereo not given) | nt | ? | nt | -6 | -9%
CCOC(=O)[C@]12Cc3cc(OC)ccc3[C@H]1N(Cc1ccccc1)C(=O)c1cc(F)c(F)cc12 | nt | nt | -16%[8.37 µM] | -13 | -18%
Cc1ccc(SCCNC(=O)CN(c2ccccc2)S(=O)(=O)N(C)C)cc1 | 26%[46.1 µM] | -25%[46.1 µM] | nt | -7 | -4%
CCSC1=C(C#N)C(c2ccc(Cl)cc2)C2=C(CCCC2=O)N1 (stereo not given) | ? | -26% | 25µM* | -10 | -21%
COc1ccc(C=CC(O)CCN2CCC3CCC(C3)C2)cc1 (stereo not given) | ? | -11%[46.1 µM] | -10% | -66* | -8%
Cc1ccc(-n2nc(C)c3c(C)cc(=O)n(CC(=O)Nc4cc(Cl)ccc4C)c32)cc1 | nt | 25%[46.1 µM] | nt | 15 | 0%
CCCn1cc(S(=O)(=O)c2cc(C)ccc2C)c(=O)c2cc(F)c(N3CCOCC3)cc21 | nt | -4%[46.1 µM] | nt | 29 | 34%
CCOc1cccc(C(=O)Nc2ccccc2C(=O)N2CCOCC2)c1 | 25% | 14% | nt | -97* | -10%
CN(C)S(=O)(=O)c1cccc(NC(=O)c2ccc(S(=O)(=O)N3CCCC3)cc2)c1 | 0% | 1% | 10µM* | -16 | 0%
CCOc1ccc(S(=O)(=O)NCCc2sc3nc(-c4ccc(F)cc4)nn3c2C)cc1 | nt | ? | nt | ? | -18%
Cc1cc(/C=C(/C#N)c2nc3ccccc3[nH]2)c(C)n1-c1cccc([N+](=O)[O-])c1 | ? | 10µM* | ? | -11 | 0%
SMILES | Marburg entry inh | Lassa entry inh | HCV inh | HCMV antiviral | FMDV antiviral
COc1cc(C2C3=C(COC3=O)Oc3cc4c(cc32)OCO4)ccc1OC(C)=O (stereo not given) | -10% | -6%[46.1 µM] | -12% | -28 | -8%
CCOc1cccc2sc(N(CCCN(C)C)C(=O)c3ccc(S(=O)(=O)N(CC)Cc4ccccc4)cc3)nc12 | ? | ? | ? | ? | -25%
CCOC(=O)c1c(NC(=O)/C=C/C(=O)O)sc(C)c1-c1ccc(C(C)(C)C)cc1 | 10µM* | ? | ? | ? | 18µM*
Cc1nc2nc(-c3cccs3)cn2nc1C | ? | 10µM* | 8% | 150 | 1%
CCCOc1cccc(NC(=O)c2cc(C)oc2C)c1 | ? | -3% | 10µM* | ? | -7%
CCN1C(=O)/C(=C/c2ccc(N3CCCC3)cc2)NC1=S | ? | -12% | ? | -65* | -25%
COc1ccccc1NC(=O)CSC1=Nc2ccccc2C2=NC(CC(=O)NCc3ccco3)C(=O)N12 (stereo not given) | nt | -1%[46.1 µM] | nt | 83 | 31%
Cc1ccc2c(c1)/C(=C/c1ccc(F)cc1)C(=O)N2 | nt | nt | 11µM* | -10 | ?
C=C1CCC[C@]2(C)C[C@H]3OC(=O)C(CN(Cc4ccc(OC)c(OC)c4)CC(C)O)[C@H]3CC12 (stereo not given in full) | nt | nt | -27% | -99* | ?
CCOC(=O)N1CCC(NC(=O)c2cc(COc3ccccc3SC)on2)CC1 | -20% | -28% | 16µM* | -39 | 0%
CCOC(=O)c1ccc(N2C(=O)c3n[nH]c(-c4ccco4)c3C2c2cccc(F)c2)cc1 (stereo not given) | ? | ? | nt | -98* | ?
O=C(Cc1ccc(Cl)cc1Cl)Nc1ccncc1 | -40%[46.1 µM] | -3%[46.1 µM] | 8.9µM* | -66* | ?
CC(C)(C)c1ccc(OCCn2cc(C(=O)c3ccco3)c3ccccc32)cc1 | ? | -8%[46.1 µM] | nt | -3 | ?
Cc1cc(C)n(-c2nc(NCCCN(C)C)c3c4c(sc3n2)COC(C)(C)C4)n1 | ? | -25% | -2% | -21 | 0%
CC1=C(C(=O)Nc2ccc(C)cc2C)C(c2ccc(C(C)C)cc2)n2nc(C(F)(F)F)nc2N1 (stereo not given) | -9%[46.1 µM] | 7%[46.1 µM] | nt | -34 | -11%
CCc1cccc(C)c1NC(=O)CN1CCCN(Cc2ccccc2Cl)S1(=O)=O | nt | -8%[46.1 µM] | nt | + | -19%
Cc1c(CCC(=O)O)c(=O)oc2cc3occ(-c4ccc(F)cc4)c3cc12 | ? | 7% | -15% | -12 | -3%
COc1ccccc1NS(=O)(=O)c1cccc(NC(=O)c2[nH]c(C)c(C(C)=O)c2C)c1 | nt | nt | 13µM* | 0 | -29%
O=C1Nc2cc(C(=O)NCCCN3CCOCC3)ccc2S/C1=C/c1ccccc1F | nt | nt | 8.9µM* | -28 | ?
CCn1c(-c2ccc(S(=O)(=O)N3CCOCC3)cc2)csc1=Nc1ccc(C)c(Cl)c1 | nt | ? | nt | 3 | ?
Cc1oc(C(=O)Nc2ccc(O)cc2)cc1COc1ccccc1 | ? | 20µM* | ? | -36 | 16%
CCC(=Nc1ccc2c(c1)CCC2)c1c(O)n(C2CCCCC2)c(=O)[nH]c1=O | 0% | ? | 1% | -85* | -5%
O=C1C2CCCCN2C(=O)N1CCCCN1CCN(c2ccc([N+](=O)[O-])cc2)CC1 (stereo not given) | ? | -14% | ? | -22 | 20µM*
CCOc1ccc(-n2ccnc(SCC(=O)Nc3ccc(OC)cc3OC)c2=O)cc1 | ? | -30%[46.1 µM] | 8.9µM* | -24 | -28%
CC(C)CC1c2[nH]c3ccccc3c2CCN1CCCn1cccn1 (stereo not given) | 4.5µM* | 11µM* | -7% | -12 | -20%

Screens (PubChem BioAssay)
